Sampled rows, rich in hits. Any-hit rate of the full collection: about 1.6%.
KCNQ2 enhance: potentiators of rat KCNQ2 potassium channel | Potassium voltage-gated channel subfamily KQT member 2 (Rattus norvegicus), O88943 | CHO-K1 KCNQ2, FluxOR thallium flux fluorescence; hits give high values | B-score at 10 µM | actives 0.54% (n = 310,000) | AID 2239, 2010;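 active means fluorescence ratio B-score at least 3 SD of library B-scores, with initial fluorescence B-score within 3 of them, cut at about 5.3 in these data; same plate scores as AID 2156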;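 further: B-score of peak minus minimum over baseline fluorescence ratio after K+ and Tl+ stimulus; positive B-score means potentiation of KCNQ2 with more thallium influx and brighter signal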
Target sequence (O88943 whole entry, looked up): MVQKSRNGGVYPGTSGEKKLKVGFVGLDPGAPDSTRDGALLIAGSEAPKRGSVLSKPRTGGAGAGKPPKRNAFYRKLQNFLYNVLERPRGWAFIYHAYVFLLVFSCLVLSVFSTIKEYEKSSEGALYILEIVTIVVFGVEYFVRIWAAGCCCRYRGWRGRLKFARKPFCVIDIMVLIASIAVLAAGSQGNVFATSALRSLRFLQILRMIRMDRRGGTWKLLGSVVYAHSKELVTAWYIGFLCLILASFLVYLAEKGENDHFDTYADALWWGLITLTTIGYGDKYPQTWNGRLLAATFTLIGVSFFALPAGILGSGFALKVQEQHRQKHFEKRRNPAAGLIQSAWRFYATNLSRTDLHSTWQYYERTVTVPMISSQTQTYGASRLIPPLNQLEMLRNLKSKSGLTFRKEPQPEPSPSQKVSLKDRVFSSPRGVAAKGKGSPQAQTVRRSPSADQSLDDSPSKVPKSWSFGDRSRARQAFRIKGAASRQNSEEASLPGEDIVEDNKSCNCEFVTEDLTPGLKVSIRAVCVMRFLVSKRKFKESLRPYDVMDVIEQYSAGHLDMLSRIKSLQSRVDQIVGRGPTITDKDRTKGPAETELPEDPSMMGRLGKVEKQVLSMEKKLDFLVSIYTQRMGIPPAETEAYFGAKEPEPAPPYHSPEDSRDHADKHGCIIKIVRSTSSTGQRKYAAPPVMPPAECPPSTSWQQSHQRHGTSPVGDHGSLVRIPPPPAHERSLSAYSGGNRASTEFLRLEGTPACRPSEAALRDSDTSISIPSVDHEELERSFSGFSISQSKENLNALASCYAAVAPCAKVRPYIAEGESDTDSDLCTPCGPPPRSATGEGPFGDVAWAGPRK
KCNQ2 block: rat KCNQ2 potassium channel inhibitors, primary screen, cell-based, CHO-K1, FluxOR thallium flux, B-score; AID 2156, 2009; Potassium voltage-gated channel subfamily KQT member 2 (Rattus norvegicus), O88943; 20 min; hits give low values; actives 1.1% (n = 310,000); B-score at 10 µM;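 active means fluorescence ratio B-score at most minus 3 library SDs, with starting brightness B-score within 2 library SDs, cut at about -5.5 in these data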
Kir21 confirm: mouse Kir2.1 channel blockers, retest, confirmation, cell-based, FluxOR thallium flux, duplicate | shares compounds with KCNQ2 enhance | Kir2.1-expressing cells, FluxOR thallium flux fluorescence; hits give low values | Tl flux remaining, % of negative control (hits give low values), % at 10 µM | actives 41% (n = 2,300);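 active means Primary-screen hit whose thallium flux fell at least 3 control SD below untreated wells in both duplicates, with normal baseline fluorescence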
HEK293 Tl flux: parental HEK293 activity in Kir2.1 inhibitor counter-screen | shares compounds with KCNQ2 enhance | parental HEK293 cells, FluxOR thallium flux fluorescence; 0% = unstimulated blank wells | FluxOR signal as % of negative control (100 = no effect), % at 10 µM | actives 19% (n = 2,300) | AID 2105;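 active means dye signal at least 3 control SD above or below untreated wells in both duplicates, raw fluorescence within 3, either direction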;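 further: percent is based on the flux ratio of peak minus minimum fluorescence over baseline F0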
CHO-K1 Tl ctr: nonspecific thallium flux increase in parental CHO-K1, confirmation, counter-screen for KCNQ2 potentiator project, cell-based, FluxOR thallium flux, duplicate; shares compounds with KCNQ2 enhance; parental CHO-K1 cells, FluxOR thallium flux fluorescence; zero = vehicle mean+3SD, 100% = vehicle-minus-blank window; activity increase over 3SD of controls, % at 10 µM; actives 43% (n = 1,200);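 active means signal rise of at least 3 SD above the untreated control mean, in both duplicate wells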;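 further: counter screen of KCNQ2 potentiator hits so any rise reflects channel-independent effects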
KCNQ1 pot spec: human KCNQ1 channel potentiation off-target, confirmation, selectivity assay for KCNQ2 potentiator project, cell-based, CHO, FluxOR thallium flux. shares compounds with KCNQ2 enhance. actives 28% (n = 1,200). AID 2283, 2010. activation over 3SD threshold, % at 10 µM. CHO KCNQ1 stable, FluxOR thallium flux fluorescence; beyond 3SD, as % of vehicle-control signal;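 active means fluorescence ratio rise of at least 3 SD of vehicle wells above their mean, in both replicate wells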
KCNQ2 pot conf: rat KCNQ2 channel potentiators, confirmation, cell-based, CHO, FluxOR thallium flux, duplicate. actives 68% (n = 1,200). AID 2287, 2010. potentiation, less the hit threshold, % at 10 µM. CHO-KCNQ2 cells, FluxOR thallium flux fluorescence. shares compounds with KCNQ2 enhance;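 active means fluorescence ratio rising 3 SD or more over the vehicle control mean in both replicates, plus primary screen hit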;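 further: peak minus minimum thallium fluorescence divided by baseline after K/Tl stimulus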
Kir21 spec: mouse Kir2.1 channel activation off-target, confirmation, selectivity assay for KCNQ2 potentiator project, cell-based, HEK293, FluxOR thallium flux. shares compounds with KCNQ2 enhance. HEK293 Kir2.1, FluxOR thallium flux fluorescence. activity over 3SD threshold, % at 10 µM. actives 2% (n = 1,200). AID 2345, 2010;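 active means fluorescence ratio rise of at least 3 SD above the vehicle-control mean, seen in both replicates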
KCNQ2 W236L pot: potentiators of retigabine-insensitive KCNQ2 W236L, mechanism study for KCNQ2 potentiator project, cell-based, rat KCNQ2 W236L, CHO, automated patch clamp; shares compounds with KCNQ2 enhance; automated patch clamp current; current increase over 3SD of negative controls (%), hits give high values, % at 25 µM; actives 10% (n = 940); AID 2558, 2010;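 active means current increase at least 3 SD of the untreated controls above them in both duplicate recordings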
Numbers stand for hits; 0 = inactive; - = not tested or not shown.

SMILES | KCNQ2 enhance | KCNQ2 block | Kir21 confirm | HEK293 Tl flux | others
O=c1cccc2n1CC1CC2CN(Cc2cccc(Cl)c2Cl)C1 (centres undefined) | - | 0 | 38% | 0
COc1cccc(-n2c(O)c(C=NCCN3CCNCC3)c(=O)[nH]c2=S)c1 | - | 0 | - | -
Cc1nc2ccc(P(=O)(O)O)cc2s1 | 0 | 0 | - | -
COc1ccc(CC(C)NCCC(c2ccccc2)c2ccccc2)cc1 (centres undefined) | - | 0 | - | -
Cc1ccc(-c2cc(-c3ccc(C)cc3)[n+](-c3ccc(C(=O)[O-])cc3)c(-c3ccc(C)cc3)c2)cc1 | - | 0 | 0 | 0
COc1ccc(CNCCc2ccccc2F)c(OC)c1C | 0 | 0 | - | -
O=C(c1ccc(F)c([N+](=O)[O-])c1)N1CC2CC(C1)c1cccc(=O)n1C2 (centres undefined) | 0 | 0 | - | -
COc1cc(C)c(CNCCc2c[nH]c3ccccc23)cc1C | - | 0 | 40% | 0
CCc1ccccc1NC(=O)N1C[C@H]2C[C@@H](C1)c1cccc(=O)n1C2 | 0 | 0 | - | -
Cc1cc(-c2ccccc2)cc(-c2ccccc2)[n+]1CCc1ccccc1 | 0 | -5.72 | 45.0% | 0
O=C(c1ccc(F)cc1)C(Cc1ccccc1)N1CCCCC1 (centres undefined) | 0 | 0 | - | -
COc1ccc(Br)cc1CNCCc1ccc2c(c1)OCO2 | - | 0 | - | -
CCOC(=O)c1[nH]c2ccc(OC)cc2c1C(SCC(=O)O)c1ccc(C(F)(F)F)cc1 (centres undefined) | - | 0 | - | -
COc1cccc(CNCCc2ccccc2)c1OC | 0 | 0 | - | -
CN(N)N=Nc1nc2c([nH]1)c(=O)n(C)c(=O)n2C | 0 | 0 | - | -
CSc1ccc(C(=O)C2CCCN(CCCn3cccn3)C2)cc1 (centres undefined) | - | 0 | - | -
CC1N=C(c2ccccc2Cl)c2cc(Br)ccc2NC1=O (centres undefined) | 0 | 0 | - | -
CN[C@@H]1C[C@@H](c2ccc(Cl)c(Cl)c2)c2ccccc21 | - | 0 | 28% | 0
COc1ccc(CNCCc2c[nH]c3ccccc23)c(OC)c1C | 0 | 0 | 46% | 0
Clc1cccc(CNCCc2ccc3c(c2)OCO3)c1 | - | 0 | - | -
Fc1ccc(C[n+]2c(-c3ccccc3)cc(-c3ccccc3)cc2-c2ccccc2)cc1 | 0 | -6.33 | 24.5% | 0
Cc1[nH]c2ccc(OC(F)(F)F)cc2c1CCNCc1ccc(Cl)cc1 | 0 | -7.7 | 16% | 0
CC(=NCCC(c1ccccc1)c1ccccc1)c1c(O)n(C)c(=O)n(C)c1=O | - | 0 | - | -
Cc1cc(NC(=O)CCl)on1 | 0 | 0 | - | -
CC(Cc1ccccc1)N1C(=O)c2ccccc2C1=O (centres undefined) | - | 0 | - | -
SMILES | KCNQ2 enhance | KCNQ2 block | Kir21 confirm | HEK293 Tl flux | others
COc1ccc(CNCCc2c(C)[nH]c3ccc(OC(F)(F)F)cc23)c(OC)c1 | - | 0 | 0 | 0
CCOc1cc2c(cc1OCC)-n1cccc1C(c1cccc(OCC)c1O)NC2 (centres undefined) | - | 0 | - | -
CCn1nc(/C=C/c2ccccc2)nc2c(=O)n(C)c(=O)nc1-2 | 7.9 | 0 | 0 | 0 | CHO-K1 Tl ctr=5.3;KCNQ1 pot spec=0;KCNQ2 pot conf=3.5;Kir21 spec=0;KCNQ2 W236L pot=0
O=[N+]([O-])c1cc(Cl)c(O)c(-[n+]2c(-c3ccccc3)cc(-c3ccccc3)cc2-c2ccccc2)c1 | - | 0 | - | -
CCCCCSc1cc(OC)c(CCNC)cc1OC | 0 | 0 | 43% | 0
O=C1C2CCN(CC2)C1Cc1ccc(OCc2ccccc2)cc1 (centres undefined) | 0 | 0 | - | -
O=c1cccc2n1CC1CC2CN(Cc2c(F)cccc2Cl)C1 (centres undefined) | 0 | 0 | - | -
C[n+]1c(-c2ccccc2)cc(-c2ccc(O)cc2)cc1-c1ccccc1 | 0 | 0 | - | -
O=[N+]([O-])c1ccccc1-c1cc(-c2ccccc2)cc(-c2ccccc2)[n+]1Cc1ccccc1Cl | 0 | -7.41 | 21.5% | 0
Clc1ccc(CNCCc2ccc3c(c2)OCO3)cc1 | - | 0 | 27.5% | 0
CCOC(C[n+]1c(-c2ccccc2)cc(C)cc1-c1ccccc1)OCC | 0 | 0 | - | -
Cc1ccc(-c2cc(-c3ccccc3)cc(-c3ccccc3)[n+]2-c2ccccc2C(=O)O)cc1 | - | 0 | - | -
Clc1ccc(C[n+]2c(-c3ccccc3)cc(-c3ccccc3)cc2-c2ccccc2)cc1 | 0 | -7.22 | 17.0% | 0
